Screening results from PubChem.
Only some compounds are listed: those with a hit (about 11% of all), similar ones and a draw of the others.
PNC assembly inh – blocks assembly of the perinucleolar compartment; 3.1% of 140,000 active; activity change (PNC), negative = inhibition, % at 10 µM; PC3M PTB-GFP, PNC prevalence imaging, 16 h; hits give low values; AID 2417;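 active = readout at or below -70, meaning at least 70% loss of cells showing the perinucleolar compartment, a nuclear body marking cancer cells; inconclusive = readout between -30 and a set limit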;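 note: plate controls were DMSO wells for no effect and camptothecin positive control wells for full effect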
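Compounds are pinned in duplicate onto adhered PC3M cells stably expressing GFP-tagged PTB and incubated 16 h at 37 C. Cells are then fixed, nuclei stained with Hoechst, and PNC-positive cells counted.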
ALDH1A1 block – ALDH1A1 (human) enzyme inhibition | 7.3% of 220,000 active | Potency, µM (series often up to 75.3 µM), inactives show at the top dose activity, negative = inhibition, usual class: inhibitors | Purified ALDH1A1, NADH fluorescence, propionaldehyde substrate | AID 1030 | P00352;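 note: potency is the fitted concentration of half-maximal effect; plate controls were no enzyme wells and a reference inhibitor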
Target sequence (P00352 whole entry, looked up): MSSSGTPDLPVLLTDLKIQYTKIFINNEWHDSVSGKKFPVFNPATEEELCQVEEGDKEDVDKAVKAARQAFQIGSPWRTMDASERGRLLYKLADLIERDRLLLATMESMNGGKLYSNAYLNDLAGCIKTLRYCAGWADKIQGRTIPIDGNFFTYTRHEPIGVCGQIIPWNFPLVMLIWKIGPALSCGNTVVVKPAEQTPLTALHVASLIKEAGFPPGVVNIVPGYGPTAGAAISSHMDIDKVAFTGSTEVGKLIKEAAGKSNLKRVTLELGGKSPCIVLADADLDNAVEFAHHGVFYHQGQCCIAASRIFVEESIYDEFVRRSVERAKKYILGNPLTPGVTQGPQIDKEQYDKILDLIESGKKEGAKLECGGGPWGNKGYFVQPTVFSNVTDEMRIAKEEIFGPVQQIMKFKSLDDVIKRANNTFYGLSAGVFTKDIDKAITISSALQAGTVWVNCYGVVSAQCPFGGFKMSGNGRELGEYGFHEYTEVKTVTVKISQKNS
HPGD inh – blocks human HPGD enzyme activity | P15428 | purified HPGD, NADH fluorescence kinetic, PGE2 substrate | Potency, µM, for inactives: top-dose activity change, negative = inhibition, usual class: inhibitors | 4.3% of 150,000 active; note: potency is the fitted concentration of half-maximal effect
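NADH formation kinetics: reaction with 30 uM PGE2 and 1 mM NAD+ (final), 20 nM enzyme, Tris-HCl pH 8 with Tween 20, after 15 min compound preincubation at room temperature. Fluorescence change, last versus first of five reads.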
The depositor's hits bear a star; ? = inconclusive; / = not tested or not shown; [ ] = another dose, or the depositor's remark. Unless noted, calls come from the whole dose curve; as a rule, active = well fitted inhibition curve with a large enough effect (not every such curve was filed as active); inconclusive = small, poorly fitted or top-dose-only effect, or another doubt; inactive = no such curve, though single readings can be large or run the other way. Unless noted, % is set by controls: 0 for no effect and ±100 for the full control effect.

SMILES	PNC assembly inh	ALDH1A1 block	HPGD inh
O=C1CSC(c2ccncc2)N1Cc1ccccc1 (configuration not stated)	/	-3%	/
O=c1c2ccccc2nc(-c2ccccc2)n1/N=C/c1ccc([N+](=O)[O-])cc1	19	6%	-11%
Cc1ccc(C2CC(=O)Oc3c(C(C)C)ccc(C)c32)cc1 (configuration not stated)	/	5%	-1%
O=C(COC(=O)c1ccc(S(=O)(=O)NCc2ccco2)cc1)Nc1ccccc1OC(F)F	-101*	2%	-19%
Cc1cc(C)nc(SCCc2ccncc2)n1	?	25µM*	-21%
c1ccc(-c2nc(-c3ccccc3)c(Nc3ccc4ccccc4c3)o2)cc1	/	8%	-5%
CN1CC2([N+](=O)[O-])CC=C(OCCO)C([N+](=O)[O-])(C1)C2 (configuration not stated)	-115*	3%	-11%
Cc1nc(Oc2ccc(S(=O)(=O)N3CCOCC3)cc2Cl)c2c3c(sc2n1)CCCC3	38	?	-17%
Nc1ccc(C(=O)c2cccs2)cn1	/	1%	/
COc1ccc(NC(=O)CN2CCC(C(N)=O)(N3CCCCC3)CC2)cc1	0	-13%	1%
O=c1[nH]c2ccccc2c2nc3ccccn3c12	5	-4%	-21%
Cn1c(CSCc2ccccc2)n[nH]c1=S	10	-6%	-6%
c1ccc(CN2COc3c(ccc4c5c(ccc34)CN(Cc3ccccc3)CO5)C2)cc1	/	-5%[13.5 µM]	3%
CCOc1ccc(C2CC(c3ccccc3C)n3nc(N)nc3N2)cc1 (configuration not stated)	-10	?	-7%
COCC(=O)Nc1nnc(C2CCCCC2)s1	?	?	-14%
O=C(CCC1CCCC1)Nc1ccccc1-c1ccccc1	18	20µM*	-8%
Cc1sc2nc(SCC(=O)NCc3ccco3)n(Cc3ccccc3)c(=O)c2c1C	?	-2%	-7%
Cc1ccc(S(=O)(=O)N2CCCN(S(=O)(=O)c3ccc(C)c(C)c3)CC2)cc1C	17	?	-1%
CCOc1ccc(N(CC(=O)N/N=C/c2cccnc2)S(C)(=O)=O)cc1	/	13%	/
CCOc1ccc(NC(=O)Cn2nnc3c(cnn3-c3ccc(F)cc3)c2=O)cc1	/	7.9µM*	/
CCC(CO)NCC#Cc1ccccc1 (configuration not stated)	/	6%	/
COc1ccccc1-n1nnnc1SCC(=O)Nc1ccccn1	19	0.63µM*	-15%
COc1cc(/C=C2\CC/C(=C\c3cc(OC)c(O)c(OC)c3)C2=O)cc(OC)c1O	57	-3%	?
Cc1nnc(NC(=O)Cc2cccs2)s1	-3	-2%	-2%
Cc1ccc([N+](=O)[O-])c(C)c1	/	-2%	-2%
SMILES	PNC assembly inh	ALDH1A1 block	HPGD inh
COc1ccccc1NC(=O)CN1C(=O)NC(CC(C)C)C1=O (configuration not stated)	?	3%	-3%
Cc1cc(C)nc(NS(=O)(=O)c2ccc(NC(=O)c3ccc4c(c3)OCCO4)cc2)n1	/	25µM*	/
O=C(CSCc1ccccc1Cl)NN=C1CCCCCC1	?	22µM*	-17%
CC(=O)c1sc(N/N=C\c2ccc(Br)cc2)nc1C	49	?	-5%
COc1ccc(NC(=O)CSc2nc3ccsc3c(=O)n2CCCCCC(=O)O)cc1	/	-7%	/
CC(=O)c1ccc(NC2=C(N3CCOCC3)C(=O)c3ccccc3C2=O)cc1	17	?	-1%
Cc1ccc(-c2nsc(SCC(=O)NCc3ccc4c(c3)OCO4)n2)cc1	?	11%	-8%
COC(=O)C(C(=O)Nc1ccc(OC)cc1)C1CCCCCC1 (configuration not stated)	-81*	?	-8%
CC(=O)CSc1nnc(-c2cnccn2)n1-c1ccccc1	19	-15%	-9%
CCCOc1ccc(C(=O)Nc2cc(-c3nn4c(C)nnc4s3)ccc2C)cc1	-12	-6%	1.3µM*
CCN(CC)S(=O)(=O)c1ccc(N2CCOCC2)c(NC(=O)CC23CC4CC(CC(Br)(C4)C2)C3)c1	-29	-11%	-12%
COc1ccc(CNc2ncnc(N)n2)cc1	-101*	6%	-1%
c1ccc(-n2ncc3c(N4CCN(CCOc5cccc6ccccc56)CC4)ncnc32)cc1	50	?	?
CC(=O)Nc1ccccc1-c1nnc(SCc2ccccc2Cl)[nH]c1=O	44	-3%	16µM*
